ALOX12 inhib – inhibitors of human 12-lipoxygenase (ALOX12); P18054; Potency, µM (series often up to 57.1 µM), for the others: at the top dose activity change, negative = inhibition, most hits filed as inhibitors; purified 12-hLO, xylenol orange hydroperoxide absorbance; 150,000 tested, 0.12% active; active means well fitted curve in the direction sought with a large enough effect; inconclusive means small, poorly fitted or top-dose-only effect, or another doubt; inactive means no such curve, though single readings can be large; an effect the other way counts as inactive or inconclusive; further: potency means the concentration at half of the fitted maximal effect; nearly all actives have a fitted effect of over 55% in size
Target sequence (P18054 whole entry, looked up): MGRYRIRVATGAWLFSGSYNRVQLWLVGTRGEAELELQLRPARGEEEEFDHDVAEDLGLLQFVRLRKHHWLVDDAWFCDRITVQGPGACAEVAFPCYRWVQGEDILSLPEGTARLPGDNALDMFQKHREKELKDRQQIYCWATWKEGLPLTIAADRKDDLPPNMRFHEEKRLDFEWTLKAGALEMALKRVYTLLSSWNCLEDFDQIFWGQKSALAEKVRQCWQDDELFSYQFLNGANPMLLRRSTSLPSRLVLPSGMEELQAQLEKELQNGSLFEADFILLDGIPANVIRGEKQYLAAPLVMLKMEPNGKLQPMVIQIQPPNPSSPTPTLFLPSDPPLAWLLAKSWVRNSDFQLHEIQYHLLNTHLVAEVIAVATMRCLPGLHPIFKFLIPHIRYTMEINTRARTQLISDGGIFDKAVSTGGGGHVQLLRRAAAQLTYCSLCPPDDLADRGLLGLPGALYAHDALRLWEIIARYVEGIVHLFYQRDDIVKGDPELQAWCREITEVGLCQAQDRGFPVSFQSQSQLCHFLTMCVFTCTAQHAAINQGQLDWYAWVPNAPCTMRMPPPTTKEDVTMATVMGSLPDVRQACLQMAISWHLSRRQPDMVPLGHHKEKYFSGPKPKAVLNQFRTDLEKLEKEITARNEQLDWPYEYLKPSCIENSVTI
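Purified human 12hLO (150 nM), preincubated 15 min with compound, then 40 uM arachidonic acid for 30 min, room temperature, Hepes pH 7.0 with 0.01% Triton X-100. Hydroperoxide detected by ferrous iron/xylenol orange; 573/405 nm absorbance ratio gives reaction progress.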
HPGD inh – inhibitors of human 15-hydroxyprostaglandin dehydrogenase (HPGD); Potency, µM, inactives show top-dose activity change, negative = inhibition, most hits filed as inhibitors; P15428; 150,000 tested, 4.3% active; purified HPGD, NADH fluorescence kinetic, PGE2 substrate; further: potency means the concentration at half of the fitted maximal effect
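20 nM HPGD preincubated 15 min at room temperature with compound in 50 mM Tris-HCl pH 8, 0.01% Tween 20. Started with 1 mM NAD+ and 30 uM prostaglandin E2; NADH fluorescence (360/450 nm) read 5 times over 30-s intervals, last minus first.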
ALDH1A1 block – ALDH1A1 (human) enzyme inhibition | Purified ALDH1A1, NADH fluorescence, propionaldehyde substrate | 220,000 tested, 7.3% active | Potency, µM (titrated, usually from 75.3 µM), without a hit: at the top dose activity, negative = inhibition, most hits filed as inhibitors | P00352 | AID 1030;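 further: potency means the concentration at half of the fitted maximal effect; plate controls were no enzyme wells and a reference inhibitor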
IMPase cell inh – IMPase inhibition in cells | AID 901 | CHO-M1 cells, IP1 accumulation, HTRF TR-FRET ratio | 120,000 tested, under 10 active | inhibition (IP1 accumulation), % at 46.1 µM; active means well fitted curve in the direction sought with a large enough effect in the signal ratio, not every such curve was filed as active; inconclusive means small, poorly fitted or top-dose-only effect, or a change in a side signal; inactive means no such curve, though single readings can be large or run the other way; the % refers to the signal ratio;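 further: cells stimulated with carbachol in lithium chloride buffer; plate controls were DMSO basal wells for no effect and reference inhibitor wells for full effect; higher means more IMPase inhibition seen as more IP1 and lower FRET ratio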
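Cellular IMPase inhibition is scored as a rise in cytosolic IP1, detected by competitive TR-FRET between d2-labelled IP1 and a europium anti-IP1 antibody. M1-expressing CHO cells were stimulated with carbachol for 30 min at 37C, with lithium (50 mM LiCl) present in the buffer.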
IMPase Li inh – IMPase inhibition in cells with lithium potentiation; Potency, µM (titrated, usually from 59.4 µM), inactives show at the highest dose activity, negative = IMPase inhibition, most hits filed as inhibitors; 210,000 tested, 0.35% active; CHO-M1 cells, IP1 TR-FRET (IP-One), carbachol + lithium; active means well fitted curve in the direction sought with a large enough effect; inconclusive means small, poorly fitted or top-dose-only effect, or another doubt; inactive means no such curve, though single readings can be large; an effect the other way counts as inactive or inconclusive;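 further: IP1 builds up when IMPase is blocked and the TR-FRET signal falls; potency means the concentration at half of the fitted maximal effect; plate controls were basal vehicle for no effect and high inhibitor control for full effect; nearly all actives have a fitted effect of over 50% in size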
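Concentration–response in CHO-M1 cells, lithium-potentiated; 30 min at 37C. IP1 detected by competitive TR-FRET after 10 min lysis at RT. Hill-fitted AC50.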
PNC assembly inh – inhibitors of perinucleolar compartment assembly; activity change (PNC), negative = inhibition, % at 10 µM; 140,000 tested, 3.1% active; AID 2417; PC3M PTB-GFP, PNC prevalence imaging, 16 h; active compounds read low;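 active means readout at or below -70, meaning at least 70% loss of cells showing the perinucleolar compartment, a nuclear body marking cancer cells; inconclusive means readout between -30 and a set limit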;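 further: plate controls were DMSO wells for no effect and camptothecin positive control wells for full effect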
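PC3M cells stably expressing PTB-GFP, 750–1000 cells/well, treated 16 h at 37 °C with compound (23 nl of library stock), in duplicate. After paraformaldehyde fixation and Hoechst stain, imaged at 20x; PNC prevalence scored by image analysis.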
Starred values were filed as active, the others as inactive; [ ] = another dose, or the depositor's remark. Only some compounds are listed: those with a hit (about 11% of all), similar ones and a draw of the others. Unless noted, the call rests on the fitted dose curve; in most records, active means well fitted inhibition curve with a large enough effect (not every such curve was filed as active); inconclusive means small, poorly fitted or top-dose-only effect, or another doubt; inactive means no such curve, though single readings can be large or run the other way. Unless noted, on the % scale 0 is the no-effect control and ±100 the full control effect.

`COc1ccc(CNC(=O)CN(C(=O)Cn2nnc(-c3ccccc3F)n2)c2ccc(C)cc2)cc1` gave ALDH1A1 block 8.9µM* and IMPase Li inh 12%.
For CC(C)(C)NC(=O)CSc1nc2ccc(NC(=O)CSc3nnc(N)s3)cc2s1 the results were ALOX12 inhib -5%, HPGD inh 32µM*, ALDH1A1 block -2%, IMPase Li inh -1% and PNC assembly inh inconclusive.
`CN(C(=S)Nc1ccc(Oc2ccccc2)cc1)c1ccc(O)cc1` gave ALOX12 inhib -16%, HPGD inh inconclusive, ALDH1A1 block 2.2µM*, IMPase Li inh 31% and PNC assembly inh inconclusive.
C=CCn1c(SCC(=O)Nc2sc(C)c(C)c2C(=O)OCC)nnc1-c1sc(N)nc1C was read as ALOX12 inhib -9%, HPGD inh -7%, ALDH1A1 block 14µM*, IMPase cell inh 11, IMPase Li inh 44%[38.3 µM] and PNC assembly inh 17.
COc1cc(/C=N/N2C(=O)CSC2=S)ccc1O was read as ALOX12 inhib inconclusive, HPGD inh -18%, ALDH1A1 block 28µM*, IMPase cell inh 10, IMPase Li inh 20%[38.3 µM] and PNC assembly inh 5.
`CCNC(=S)Nc1ccc(Cl)c([N+](=O)[O-])c1` gave ALDH1A1 block -1% and IMPase Li inh 19%.
Screening CC1(C)Cc2c(c(N3CCOCC3)nc3sc4c(NCc5ccco5)nnnc4c23)CS1 returned ALOX12 inhib -14%, HPGD inh -26%, ALDH1A1 block inconclusive, IMPase cell inh 4, IMPase Li inh 22%[38.3 µM] and PNC assembly inh -81*.
Screening C/C(N)=C(/C#N)C(=O)CSc1nc2ccccc2c(=O)n1Cc1ccc(F)cc1 returned ALDH1A1 block 0%.
For Nc1cc(Cl)c(N)c(Cl)c1 the results were ALOX12 inhib -3%, HPGD inh -11%, ALDH1A1 block inconclusive and IMPase Li inh 12%.
For COc1ccc(Cl)cc1NC(=O)CNc1ccccc1CN(C)C1CCCCC1 the results were ALDH1A1 block 8.9µM* and IMPase Li inh 22%.
Screening O=C(/C=C/c1ccccc1)Nc1cc(-c2nc3ccccc3o2)ccc1Cl returned IMPase cell inh -2.
`CC(=O)OC[C@@H]1O[C@@H](O/N=C2/C[C@@H](O)[C@@H](O)[C@@H]3[C@@H]4C(=O)N(Cc5ccc6c(c5)OCO6)C(=O)[C@H]4CC[C@@H]23)[C@H](OC(C)=O)[C@H](OC(C)=O)[C@@H]1OC(C)=O` gave ALDH1A1 block 13%[13.5 µM].
Screening COc1ccc(C/C(C)=N/NS(=O)(=O)c2ccc(Br)cc2)cc1 returned ALDH1A1 block 2.8µM* and IMPase Li inh -4%.
`O=C(c1cc(-c2ccccc2)on1)N1CCCC1` gave ALOX12 inhib -3%, HPGD inh inconclusive, ALDH1A1 block -1%, IMPase cell inh -9, IMPase Li inh 17%[38.3 µM] and PNC assembly inh 32.
Screening COc1ccccc1NC(=O)CN(Cc1ccco1)C(=O)c1cc2ccccc2o1 returned ALDH1A1 block 22µM* and IMPase Li inh 13%.
`O=C(Nc1ccccc1)N1CC[C@@]2(CCCN(C(=O)c3ccncc3)C2)C1` gave ALOX12 inhib 1%, HPGD inh -4%, ALDH1A1 block 1% and IMPase Li inh -3%.
`O=C(Nc1nc2ccc(Cl)cc2s1)[C@@H]1CCCN1C(=O)c1cccs1` gave ALOX12 inhib inconclusive, HPGD inh inconclusive, ALDH1A1 block 25µM*, IMPase Li inh -3% and PNC assembly inh -15.

Bioassay records (PubChem BioAssay)
